tim23-1 inh – growth inhibitors of tim23-1 mutant yeast, primary screen, luminescence, uHTS; hit rate 1.3% among 330,000; AID 463212, 2010; S. cerevisiae tim23-1 growth, BacTiter-Glo luminescence, 24 h; inhibition, % at 20 µM;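 active = growth inhibition of the mutant yeast at or above 50%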;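 note: temperature-sensitive mutant grown at 25 °C; plate controls were DMSO-treated mutant yeast for no effect and medium wells lacking yeast for full effect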
SUMO Mot1 rescue – yeast Mot1-301 growth rescue at high temperature, primary screen, SUMOylation pathway inhibitor project, S. cerevisiae, ATP luminescence, 38.5C | S. cerevisiae Mot1-301 growth rescue; percent above DMSO median, 100 means doubled | growth rescue, % at 18.8 µM | hit rate 1% among 320,000;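 active = every valid replicate shows activation above 250% relative to neutral control wells; inactive = the rest, any valid replicate at or below 250%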;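 note: OY570 slx delta 5 strain wells were the positive control but not used for scaling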
TIM10 inh – growth inhibitors of isogenic TIM10 control yeast, primary screen, counter-screen for tim10-1 yeast inhibitor project, luminescence, uHTS. S. cerevisiae TIM10 strain growth, BacTiter-Glo luminescence, 24 h. inhibition, % at 10 µM. hit rate 1.4% among 330,000;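 active = inhibition of 40% or more at the single tested concentration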;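 note: wild-type TIM10 isogenic control strain grown at permissive 25 °C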
tim10-1 inh – growth inhibitors of tim10-1 mutant yeast, primary screen, luminescence, uHTS. S. cerevisiae tim10-1 ts strain growth, BacTiter-Glo, 24 h. inhibition, % at 20 µM. hit rate 2.2% among 330,000. AID 463190, 2010;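 active = inhibition of at least 40%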;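 note: mutant grown at 25 °C; 0% = DMSO wells with yeast and 100% = wells holding no yeast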
PfHsp90 set2 – growth inhibition of PfHsp90-expressing yeast, primary screen, antimalarial PfHsp90 inhibitor project, S. cerevisiae, BacTiter-Glo luminescence, single point, set 2 | BacTiter-Glo ATP, 48 h; yeast lacking PDR1 and PDR3 efflux regulators | inhibition, % at 9.4 µM | hit rate 0.32% among 310,000 | AID 504621, 2011;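 active = every replicate shows inhibition above about 80%, whatever the replicate mean, limit read from the data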;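 note: 0% = DMSO neutral controls and 100% = 20 µM radicicol positive controls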
Mot1 SUMO dose – growth restoration of Mot1-301 yeast on galactose, dose response, SUMO pathway inhibitor project, whole organism, S. cerevisiae, ATP luminescence, cherry-picked samples. shares compounds with SUMO Mot1 rescue. 2,300 tested, under 10 active. S. cerevisiae Mot1-301 galactose growth, 24 h; -100 = growth of slx-deleted rescue strain. growth activity, percent, % at 42 µM;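 active = Signal drops as the depositor expects, and the fitted half-maximal dose is no more than ten times the top valid tested dose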;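 note: more negative values mean stronger growth rescue toward the control strain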
* hit, by the source's call. An excerpt weighted towards active compounds, which were near 4.4% of everything screened.

For CCN(CC)CCCN1C(=O)C(=O)/C(=C(/O)c2ccccc2)C1c1cc(OC)ccc1OC (centres undefined) the results were tim23-1 inh 1.1, SUMO Mot1 rescue 684.5*, TIM10 inh -16.0, tim10-1 inh 15.8, PfHsp90 set2 2.8 and Mot1 SUMO dose -0.5.
CC1CCC(CN2C(Nc3ccccc3)=NC[C@@H]2C)CC1 (some centres undefined) was read as tim23-1 inh 12.0, SUMO Mot1 rescue 15.9, TIM10 inh 8.5, tim10-1 inh 5.2 and PfHsp90 set2 6.9.
For Cc1ccc(C)n1-n1cnc2sc3c(c2c1=O)CCCCC3 the results were tim23-1 inh 34.9, SUMO Mot1 rescue 595.6*, TIM10 inh 26.4, tim10-1 inh 25.3, PfHsp90 set2 13.9 and Mot1 SUMO dose -0.1.
For Cc1ccc(/C=N/NC(=O)NC23CC4CC(CC(C4)C2)C3)o1 the results were tim23-1 inh 22.9, SUMO Mot1 rescue 742.9*, TIM10 inh 28.5, tim10-1 inh 20.7, PfHsp90 set2 -16.1 and Mot1 SUMO dose -0.6.
`CN(C)CCOC(c1ccc(Cl)cc1)c1ccccn1` (centres undefined) gave tim23-1 inh -17.7, SUMO Mot1 rescue 974.2*, TIM10 inh -4.8, tim10-1 inh -7.6, PfHsp90 set2 -16.9 and Mot1 SUMO dose 0.3.
CC(=O)Nc1cccc(OCC(=O)NS(=O)(=O)c2ccc(C)cc2)c1 was read as tim23-1 inh 7.6, SUMO Mot1 rescue 845.9*, TIM10 inh -4.9, tim10-1 inh 2.3 and Mot1 SUMO dose -0.6.
Screening c1ccc(C(c2ccccc2)N2CCN(C(c3ccccn3)c3nnnn3C3CCCC3)CC2)cc1 (centres undefined) returned tim23-1 inh 34.0, SUMO Mot1 rescue active, TIM10 inh 24.2, tim10-1 inh 20.2 and Mot1 SUMO dose -0.4.
Screening O=C1/C(=C\c2ccccc2)CN(C(=O)CCN2CCCCC2)C/C1=C/c1ccccc1 returned PfHsp90 set2 10.0.
N#CC1=C(N)Oc2c(ccc3ccccc23)C1c1cccs1 (centres undefined) was read as tim23-1 inh 35.1, SUMO Mot1 rescue 508.2*, TIM10 inh 28.6, tim10-1 inh 30.2 and Mot1 SUMO dose 0.7.
Screening O=C(Nc1nc(-c2ccccn2)cs1)c1ccc2c(c1)OCCO2 returned tim23-1 inh 14.1, SUMO Mot1 rescue 368.9*, TIM10 inh 2.6, tim10-1 inh 5.4, PfHsp90 set2 1.2 and Mot1 SUMO dose -0.4.
For Cc1ccc(C(=O)O)cc1N=Cc1cc(Br)cc(Br)c1O the results were SUMO Mot1 rescue 858.1*, PfHsp90 set2 107.4* and Mot1 SUMO dose 0.0.
`CCOC(=O)Cn1c(=O)oc2cc(S(=O)(=O)NC(C)(C)CC)ccc21` gave tim23-1 inh 6.1, SUMO Mot1 rescue 642.7*, TIM10 inh -17.1, tim10-1 inh 9.5, PfHsp90 set2 -8.8 and Mot1 SUMO dose 0.0.
For COc1cccc(-n2nnc3c(=O)n(CC(=O)N4CCCc5ccccc54)cnc32)c1 the results were tim23-1 inh -4.7, SUMO Mot1 rescue active, TIM10 inh -7.5, tim10-1 inh 14.3, PfHsp90 set2 16.4 and Mot1 SUMO dose 0.3.
`COC(CN(C)C(=O)c1cn(C)c2ccc(S(=O)(=O)N(C)C3CCCCC3)cc2c1=O)OC` gave tim23-1 inh -14.6, SUMO Mot1 rescue 12.2, TIM10 inh 10.5, tim10-1 inh -4.8 and PfHsp90 set2 -3.9.
`CC/C(=N\NC(C)=O)c1ccc(OC(F)F)cc1` gave tim23-1 inh 9.0, SUMO Mot1 rescue 5.2, TIM10 inh -12.5 and tim10-1 inh 4.0.
Screening CCc1cc(C(=O)NNC(=O)c2csc(N3CCOCC3)n2)sc1C returned tim23-1 inh 15.5, TIM10 inh 8.5 and tim10-1 inh 18.3.

Screening data deposited in PubChem BioAssay by several laboratories.
